Results published in PubChem BioAssay (NCI).
This is part of a sample that, as a whole, favours compounds with a hit. Of some 83,000 tested, about 20% had one in any assay.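 Note: values are percent growth. 100 is the growth of untreated cells, values between 100 and 0 indicate rising inhibition; between -100 and 0 indicates cell death.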 A number with no mark means an inactive call. Activity calls are given as the source filed them. The calls were made as follows: active = growth percent below 10; inactive = the rest.

Legend:
Assay in all cases: NCI-60 one-dose screen, 48 h (100 = growth as untreated, 0 = no growth, -100 = all killed)
Conditions in all cases: 10 µM unless noted
NCI-H23 lung = test system: NCI-H23 lung
NCI-H226 lung = test system: NCI-H226 lung
NCI-H322M lung = test system: NCI-H322M lung
HOP-62 NSCLC = test system: HOP-62 NSCLC
NCI-H460 lung = test system: NCI-H460 lung
A549/ATCC NSCLC = test system: A549/ATCC NSCLC
786-0 renal = test system: 786-0 renal
COLO 205 colon = test system: COLO 205 colon
DU-145 prostate = test system: DU-145 prostate
K-562 leukemia = test system: K-562 leukemia
MALME-3M melanoma = test system: MALME-3M melanoma
MDA-MB-231 breast = test system: MDA-MB-231 breast
RXF 393 renal = test system: RXF 393 renal
SF-268 CNS = test system: SF-268 CNS
SF-295 CNS = test system: SF-295 CNS
SF-539 CNS = test system: SF-539 CNS
UACC-257 melanoma = test system: UACC-257 melanoma
M14 melanoma = test system: M14 melanoma
NCI-H522 lung = test system: NCI-H522 lung

SMILES | growth (NCI-H23 lung) | growth (NCI-H226 lung) | growth (NCI-H322M lung) | growth (HOP-62 NSCLC) | growth (NCI-H460 lung) | growth (A549/ATCC NSCLC) | growth (786-0 renal) | growth (COLO 205 colon) | growth (DU-145 prostate) | growth (K-562 leukemia) | growth (MALME-3M melanoma) | growth (MDA-MB-231 breast) | growth (RXF 393 renal) | growth (SF-268 CNS) | growth (SF-295 CNS) | growth (SF-539 CNS) | growth (UACC-257 melanoma) | growth (M14 melanoma) | growth (NCI-H522 lung)
C=CCOc1ccc2c(C)cc(=O)oc2c1 | 102% | 109% | 126% | 112% | 99.6% | 89.6% | 109% | 138% | 109% | 99.4% | 132% | 128% | 134% | 109% | 99.8% | 103% | 105% | 122% | –
CCSc1cnnc2ccccc12 | 101% | 101% | 118% | 104% | 118% | 108% | 109% | 111% | 113% | 85.7% | 124% | 103% | 123% | 102% | 117% | 106% | 113% | 105% | –
Clc1cc(Cl)cc(-c2cnc3nonc3n2)c1 | 77.3% | 104% | 95.1% | 87.4% | 106% | 103% | 93.2% | – | 97.9% | 79% | 76.9% | 89.7% | 108% | 93.5% | 99.8% | 107% | 89.9% | 90.2% | –
CCN1C(=O)C(C)C=C(C)C=C1C (configuration not stated) | 102% | 102% | 108% | 105% | 113% | 105% | 115% | 104% | 90.7% | 95.3% | 104% | 112% | 106% | 103% | 59.8% | 112% | 107% | 120% | –
CCCCCCCCCCCC1=NC(C)(C)CN1CCO | 65.1% | 88.2% | 87.7% | 56.4% | 46.2% | 89.9% | 70.4% | -57.7% (active) | 77.8% | – | 88.9% | 53.7% | 35.4% | 67.2% | 81.4% | 78.9% | 77.9% | 48.4% | –
CC(C)c1nc2ccccc2n1CC(=O)N/N=C/c1cccc(O)c1 | 101% | 105% | 93.2% | 97.4% | 102% | 97.5% | 95.6% | 108% | 104% | 87% | 108% | 93.4% | 104% | 99.2% | 103% | 97.6% | 87.7% | 94.8% | –
CCCCCCCC/C=C/CCCCCCCC1=NC(C)(C)CN1C(C)C | -2.44% (active) | 61.4% | 76.8% | -79.6% (active) | -45.9% (active) | 15.7% | – | -67.3% (active) | 21.9% | -54.5% (active) | -19.5% (active) | -9.32% (active) | -68.1% (active) | 4.16% (active) | 6.07% (active) | 8.28% (active) | 11.1% | -75.3% (active) | -57.6% (active)
Cc1ccc(OC2=C(C#N)C(=N)N3C(=NN2)Sc2c(C)ccc(C)c23)cc1 | 85.3% | 93.4% | 102% | 99.6% | 100% | 98.6% | 110% | 106% | 122% | 98% | 120% | 95.4% | 106% | 113% | 96.7% | 102% | 108% | 109% | –
COc1cnc2c(c1)C(=O)c1c-2n(CCCN2CCNCC2)c(=O)c2cc(Cl)ccc12 | -63.2% (active) | 18.6% | 54.3% | -24.4% (active) | -81.2% (active) | -30.9% (active) | -81.1% (active) | 22.7% | -95.8% (active) | -75.8% (active) | -51.5% (active) | -73.1% (active) | -1.72% (active) | -75.6% (active) | 15.5% | -93.8% (active) | 22.4% | -79.5% (active) | –
O=C(Cc1ccc([N+](=O)[O-])cc1)Oc1ccccc1 | 109% | 111% | 103% | 102% | 114% | 111% | 104% | 109% | 129% | 104% | 146% | 108% | 122% | 111% | 121% | 105% | 110% | 106% | –
NNC(=O)CSc1nc2scc(-c3ccccc3)c2c(=O)n1-c1ccccc1 | 101% | 84% | 122% | 91.4% | 110% | 115% | 86.8% | 107% | 111% | 89.9% | 155% | 86.6% | -50.2% (active) | 85.6% | 144% | 96.5% | 129% | 112% | –
COc1ccccc1CNCCCN1C(=O)c2ccc3c4c(ccc(c24)C1=O)C(=O)N(CCCOCCCCOCCCN)C3=O | -67.6% (active) | -10.8% (active) | -12.1% (active) | 14% | -65.5% (active) | -33.8% (active) | 14.3% | -95% (active) | -74% (active) | – | -93.1% (active) | -4.84% (active) | -42.6% (active) | -21.5% (active) | -9.19% (active) | -34.9% (active) | -91.7% (active) | -85.4% (active) | –
COc1ccc(-c2cnc(-c3ccncc3-c3cccc(OC)c3)o2)cc1 | 19.4% | 15.3% | 56.3% | 26.3% | 7.36% (active) | 30.7% | 24.8% | – | 0.973% (active) | 7.13% (active) | 92% | -9.9% (active) | 43.1% | 18.2% | -8.54% (active) | -0.0741% (active) | 83.6% | 23.9% | –
NS(=O)(=O)c1ccc(CCn2c(SCC(=O)N/N=C/c3ccccc3O)nc3ccccc3c2=O)cc1 | 65.4% | 51.1% | 77.5% | 44.4% | 23.1% | 53.9% | 41.7% | 49.9% | 42.7% | 9.2% (active) | 62.3% | 63.4% | 46.7% | 55.8% | 39.7% | 25.6% | 55.6% | 41.5% | –
c1cc(C2CCCCC2)ccc1-c1cnc2nonc2n1 | 38.7% | 47.5% | 50.1% | 18.5% | 14.4% | 34.6% | 13.5% | 2.48% (active) | 13.8% | 5.7% (active) | 48.8% | 18.6% | -3.18% (active) | 32% | 28.3% | 0.0756% (active) | 42.6% | -16.7% (active) | –
O=C(O/C(=C/c1ccccc1)C(F)(F)F)c1ccccc1 | 109% | 102% | 125% | 105% | 117% | 101% | 107% | 99.3% | 102% | 101% | 118% | 95% | 108% | 96% | 114% | 103% | 101% | 107% | –
COc1ccc(-c2cc(-c3cn(-c4cccc(Cl)c4)nc3-c3ccc(OC)cc3)[nH]c(=S)n2)cc1 | 83% | 85.8% | 95.5% | 99.1% | 33.5% | 50.4% | 96.5% | 86.6% | 50.1% | 101% | 90.9% | 67.7% | 102% | 70.6% | 93% | 92.2% | 71.5% | 92% | –
